Assay results: PubChem BioAssay (NCATS)
Inconclusive results are not listed. Where a call stands in place of a potency, no number is given. Activity calls are given as the source filed them. The call rests on the fitted dose curve; in most records, active means well fitted curve in the direction sought with a large enough effect; inconclusive means small, poorly fitted or top-dose-only effect, or another doubt; inactive means no such curve, though single readings can be large; an effect the other way counts as inactive or inconclusive.

Legend:
[1] = biological target: Luciferin 4-monooxygenase (Photinus pyralis) (UniProt P08659); experiment: Firefly luciferase counterscreen qHTS: Assay Interference Panel against the NCATS CANVASS Library (AID 1347363); settings: purified firefly luciferase, luminescence inhibition, 5 min; series mostly up to 57.5 µM; further: potency means the concentration at half of the fitted maximal effect
Luciferin 4-monooxygenase (Photinus pyralis), sequence (P08659 whole entry, looked up): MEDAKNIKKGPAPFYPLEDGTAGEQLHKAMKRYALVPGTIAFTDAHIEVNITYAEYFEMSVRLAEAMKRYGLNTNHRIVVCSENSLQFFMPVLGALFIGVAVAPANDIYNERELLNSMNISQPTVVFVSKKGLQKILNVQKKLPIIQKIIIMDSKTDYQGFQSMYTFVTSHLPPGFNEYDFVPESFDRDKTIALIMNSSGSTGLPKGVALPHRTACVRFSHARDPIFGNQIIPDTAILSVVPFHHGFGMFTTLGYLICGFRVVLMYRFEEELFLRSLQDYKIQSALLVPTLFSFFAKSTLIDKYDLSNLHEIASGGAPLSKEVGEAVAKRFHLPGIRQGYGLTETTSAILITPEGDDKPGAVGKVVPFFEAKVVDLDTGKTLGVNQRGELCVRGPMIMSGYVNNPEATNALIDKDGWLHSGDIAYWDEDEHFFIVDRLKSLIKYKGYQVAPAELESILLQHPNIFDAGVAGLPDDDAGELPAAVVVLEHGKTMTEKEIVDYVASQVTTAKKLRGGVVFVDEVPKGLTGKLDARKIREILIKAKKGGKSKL
Outline: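 Luminescence inhibition readout: compounds (11-point qHTS) sat 15 min at room temperature with substrate mix (0.013 mM luciferin and ATP), then firefly luciferase was added and signal read 5 min later.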

[2] = KB-8-5-11 Cancer Cell Toxicity qHTS against the NCATS CANVASS Library (AID 1347364); settings: KB-8-5-11 MDR cells viability, CellTiter-Glo, 72 h; series mostly up to 46.1 µM; further: nearly all actives have a fitted effect of over 75% in size
Description: Natural products and their derivatives continue to be wellsprings of nascent therapeutic potential. However, many laboratories have limited resources for biological evaluation, leaving their previously isolated or synthesized compounds largely or completely untested. To address this issue, the Canvass library of natural products was assembled (https://tripod.nih.gov/canvass), in collaboration with academic and industry researchers, for quantitative high-throughput screening (qHTS) across a diverse set of cell-based and biochemical assays. The pure (>85% purity by liquid chromatography/mass spectrometry [LC/MS]) Canvass library of 346 natural products were submitted by 45 academic laboratories and companies around the world. We collected pure natural products to circumvent deconvolution and structure elucidation due to time and resource limitations. The library was formatted into 1536-well plates and evaluated in 50 qHTS (in an 11-pnt concentration series) bioassays with broad scope of disease-relevant mechanisms. The resulting data set from 50 different assays was then systematically analyzed to identify overall trends and specific natural products with interesting biological activities. Reported herein are the results of each individual qHTS and their corresponding assay protocol. […] National Center for Advancing Translational Sciences (NCATS), Rockville, MD National Institute of Health (NIH), Bethesda, Maryland
Cancer Cell Toxicity qHTS protocol 1. In a 1536 well, tissue culture treated white solid bottom plates (Corning 7494), 5 uL of KB-8-5-11 cell solution (final concentration of 500 cells / well) was dispensed using the Multidrop Combi dispenser (Thermo Fisher Scientific) into columns 3-48, rows 1-32. DMEM + 10% FBS + 100 U/mL penicillin / 100ug/mL streptomycin media solution was dispensed into column 1-2, row 1-32 also using the Multidrop Combi dispenser. […] Luminescence signal was acquired via the ViewLux plate reader (PerkinElmer) using a clear emission filter, 1 sec exposure, and 1x binning settings.

[3] = SDT Cancer Cell Toxicity qHTS against the NCATS CANVASS Library (AID 1347365); settings: SDT dog glioma viability, ATP luminescence, 72 h; series mostly up to 46.1 µM;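 further: SDT canine glioma cells 500 per well in 1536 well plates; nearly all actives have a fitted effect of over 60% in size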
Outline: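 Cytotoxicity is measured from cellular ATP: compounds in an 11-point concentration series are pinned onto SDT cells, incubated 72 hr at 37C, then CellTiterGlo is added and luminescence read.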

[4] = KB-3-1 Cancer Cell Toxicity qHTS against the NCATS CANVASS Library (AID 1347366); settings: KB-3-1 viability, CellTiter-Glo luminescence, 72 h; series mostly up to 46.1 µM; further: nearly all actives have a fitted effect of over 75% in size
Outline: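 KB-3-1 cells (500 cells/well) in DMEM + 10% FBS were treated with compounds for 72 hr at 37C, 5% CO2. Viability was read as CellTiter-Glo luminescence after 10 minutes at room temperature.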

[5] = qHTS for ATAD5 Agonist screened against the NCATS CANVASS Library (AID 1347367); settings: HEK293T ATAD5-luciferase reporter, luminescence, 16 h; series mostly up to 46.1 µM;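 further: luciferase reporter driven by ATAD5 which rises upon DNA damage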
Outline: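 HEK293T cells stably carrying an ATAD5-controlled luciferase reporter (2000 cells/well) attached for 5 hr, then received compounds in an 11-point series for 16hr at 37C. Luminescence was read after a 30 min room-temperature reagent step.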

[6] = G06 Cancer Cell Toxicity qHTS against the NCATS CANVASS Library (AID 1347368); settings: G06 dog glioma cells, viability ATP luminescence, 72 h; series mostly up to 91.4 µM; further: nearly all actives have a fitted effect of over 60% in size
Outline: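 Cells were plated at 500 per well, then compounds were added over an 11-point range. After 72 hr at 37C, CellTiterGlo was added and luminescence measured as ATP content.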

[7] = MCF7 Cancer Cell Toxicity qHTS against the NCATS CANVASS Library (AID 1347369); settings: MCF7 viability, ATP luminescence (CellTiter-Glo), 72 h; series mostly up to 46 µM
Outline: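 MCF7, 500 cells/well; cpds 11-pt qHTS; 72 hr, 37C/5% CO2; CellTiterGlo ATP luminescence.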

[8] = qHTS for ATAD5 Antagonist screened against the NCATS CANVASS Library (AID 1347370); settings: HEK293T-ATAD5-luc, 5-FUrd stimulated, luminescence, 16 h; series mostly up to 46.1 µM;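 further: HEK293T cells carrying an ATAD5 luciferase reporter co-treated with 10 µM 5-fluorouridine; nearly all actives have a fitted effect of over 65% in size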
Outline: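 Compounds (11-point) co-dosed with 10 µM 5-FUrd for 16 h at 37 °C onto HEK293T-ATAD5 luciferase reporter cells. Viability measured by CellTiter-Fluor fluorescence, then ATAD5 reporter signal by luminescence.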

[9] = J3T Cancer Cell Toxicity qHTS against the NCATS CANVASS Library (AID 1347371); settings: J3T dog glioma viability, ATP luminescence, 72 h; series mostly up to 91.4 µM
Outline: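 Luminescence from CellTiterGlo, reporting cellular ATP, serves as the viability measure after 72 hr compound treatment of J3T canine glioma cells seeded at 500 cells/well.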

[10] = tested on: NAD(P)H diaphorase (Clostridium kluyveri); experiment: Diaphorse counterscreen qHTS: Assay Interference Panel against the NCATS CANVASS Library (AID 1347362); settings: Diaphorase enzyme, resazurin to resorufin fluorescence; series mostly up to 57.5 µM
Outline: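 Counterscreen for coupling-enzyme interference: resorufin fluorescence from resazurin/NADH turnover, read after 5 min at room temperature. Compounds were tested over an 11-point series after 15 min dark preincubation with diaphorase in PBS-Tween.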

SMILES | Potency [1] | outcome [2] | outcome [3] | outcome [4] | outcome [5] | outcome [6] | outcome [7] | outcome [8] | outcome [9] | outcome [10]
C/C(=C\CC/C(C)=C/CC[C@]1(C)CCc2cc(O)cc(C)c2O1)CC/C=C(\C)C(=O)O | inactive | inactive | inactive | inactive | inactive | inactive | inactive | inactive | inactive | 
CC(=O)O[C@H]1C[C@@]2(C)[C@@H](CC[C@H]3[C@@]4(C)C=CC(=O)[C@@H](C)[C@@H]4[C@H](OC(C)=O)C(=O)[C@@]32C)/C1=C(\CCC=C(C)C)C(=O)O | inactive | inactive |  | inactive | inactive |  | inactive |  |  | 
O=C(/C=C/C=C/c1ccc2c(c1)OCO2)N1CCCCC1 | 6.8 µM (active) |  | inactive | inactive | inactive | inactive | inactive | inactive | inactive | inactive
CC(C)c1ccc2c(c1)CCC1[C@](C)(C(=O)O)CCC[C@]21C (stereo partly drawn) | inactive | inactive | inactive | inactive | inactive | inactive | inactive | inactive | inactive | inactive
